High-throughput results deposited in PubChem BioAssay by National Center for Advancing Translational Sciences (NCATS).
TDP1 block = TDP1 (human) enzyme inhibition | Potency, µM (highest dose often 130 µM), for inactives: at the highest dose activity change, negative = inhibition, most hits filed as inhibitors | recombinant TDP1, AlphaScreen DNA substrate cleavage | 350,000 tested, 0.28% active; further: potency means the concentration at half of the fitted maximal effect; on the % scale 0 is the no-effect control and ±100 the full control effect; nearly all actives have a fitted effect of over 40% in size
Target sequence (Q9NUW8 whole entry, looked up): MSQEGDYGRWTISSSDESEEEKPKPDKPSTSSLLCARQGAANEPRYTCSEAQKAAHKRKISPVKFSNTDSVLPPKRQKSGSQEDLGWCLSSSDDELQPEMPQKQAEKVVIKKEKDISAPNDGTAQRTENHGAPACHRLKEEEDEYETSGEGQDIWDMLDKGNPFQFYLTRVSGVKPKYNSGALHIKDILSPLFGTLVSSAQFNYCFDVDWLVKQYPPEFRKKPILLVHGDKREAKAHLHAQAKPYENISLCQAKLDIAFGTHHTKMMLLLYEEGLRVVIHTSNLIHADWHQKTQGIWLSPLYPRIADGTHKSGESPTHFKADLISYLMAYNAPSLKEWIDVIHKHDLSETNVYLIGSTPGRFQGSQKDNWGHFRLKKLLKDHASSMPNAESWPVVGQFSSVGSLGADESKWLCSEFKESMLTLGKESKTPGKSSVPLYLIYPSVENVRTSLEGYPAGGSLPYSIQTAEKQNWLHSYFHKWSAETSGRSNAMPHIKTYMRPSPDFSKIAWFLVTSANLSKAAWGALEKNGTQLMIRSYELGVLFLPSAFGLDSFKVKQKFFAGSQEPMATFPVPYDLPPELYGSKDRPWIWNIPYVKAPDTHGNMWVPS
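E. coli-derived human Tdp1, 1 nM final. Cpd preinc 15 min RT; substrate 15 nM final, 5 min RT; AS bead mix 10 ug/ml final, 10 min RT. Signal loss = tyrosine-FITC cleavage. No-enzyme wells = max signal.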
TGFb SMAD3 inh = inhibitors of TGF-b signaling; HepG2 CAGA-GFP TGF-b/SMAD3 reporter, GFP fluorescence, 18 h; TGF-beta stimulated, 500 pg/mL final; Potency, µM (top dose mostly 46.1 µM), for inactives: at the highest dose activity, negative = inhibition, actives largely listed as inhibitors; 410,000 tested, 1.2% active; AID 588855; further: potency means the concentration at half of the fitted maximal effect; on the % scale 0 is the no-effect control and ±100 the full control effect; nearly all actives have a fitted effect of over 65% in size
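Inhibition was scored as loss of TGF-beta-induced (500 pg/mL final, 18 hours, 37 degrees C) GFP in HEPG2 cells carrying a CAGA-GFP reporter, in DMEM with 1% FBS. Well GFP was summed per cell; Activity was normalised to unstimulated and stimulated DMSO wells, then concentration-response fitting.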
IL1B secr inh = inflammasome signaling inhibition, IL-1 beta readout; THP-1 LPS/ATP IL-1B secretion, AlphaLISA, 16 h; stronger effect = lower value; activity change, % at 57.5 µM; 360,000 tested, 4.7% active; in the data active means activity change below about -50%; inconclusive means mostly about -30% to -49%; further: on the % scale 0 is the no-effect control and ±100 the full control effect
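THP-1 cells pretreated 1 hr with compounds (up to 57.5 uM final), then stimulated with LPS (250 ng/mL final) plus ATP (1.25 mM final); secreted IL-1B measured by AlphaLISA after 16 hr, decreased signal indicating inhibition.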
DT40 TDP1 no CPT = qHTS for Inhibitors of human tyrosyl-DNA phosphodiesterase 1 (TDP1): qHTS in cells in absence of CPT | DT40 Tdp1-/- hTDP1 cells, no CPT, ATP luminescence, 48 h | Potency, µM (highest dose often 46.2 µM), without a hit: at the top dose activity change, negative = growth inhibition, hits mostly inhibitors | 420,000 tested, 15% active | AID 686978, 2013; further: potency means the concentration at half of the fitted maximal effect; on the % scale 0 is the no-effect control and ±100 the full control effect; nearly all actives have a fitted effect of over 55% in size
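Compound effects on proliferation are scored in DT40 Tdp1-/-;hTDP1 cells in the absence of CPT. ATP levels (CellTiter-Glo luminescence) are recorded after a ≥48 hr, 37 °C incubation.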
DT40 TDP1 CPT = DT40-hTDP1 cell growth loss with CPT. chicken DT40 Tdp1-/-;hTDP1 cells + 20 nM CPT, ATP luminescence, 48 h. Potency, µM (highest dose often 46.2 µM), inactives show top-dose activity change, negative = growth inhibition, actives largely listed as inhibitors. 420,000 tested, 12% active. AID 686979; further: potency means the concentration at half of the fitted maximal effect; on the % scale 0 is the no-effect control and ±100 the full control effect; nearly all actives have a fitted effect of over 55% in size
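Chicken DT40 Tdp1-/- cells stably complemented with human TDP1 were seeded at 400 cells/well in medium containing 20 nM camptothecin, exposed to pin-transferred compounds, and grown at 37 °C for at least 48 hr. Viability was read as ATP luminescence.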
HepG2 viability = HepG2 cytotoxicity, counter-screen for TGF-b inhibitors. 410,000 tested, 0.76% active. HepG2 CAGA-GFP viability, ATP luminescence, 18 h. Potency, µM (top dose mostly 46.1 µM), for inactives: at the highest dose activity change, negative = cytotoxicity, most hits filed as cytotoxic. AID 588856; further: potency means the concentration at half of the fitted maximal effect
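HepG2 CAGA-GFP cells (1000/well, DMEM with 1% FBS) received compound, then TGF-beta at 500 pg/mL final, and were incubated 18 hours at 37 degrees C. Viability was read by CellTiter-Glo luminescence. Media-only wells were set as complete cell-killing and DMSO as no toxicity.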
* marks the source's active call; other numbers are inactive results; ? = inconclusive; / = no result given; [ ] = remark or other dose. A selection: hits, their analogues and other compounds. The true share with any hit is near 18%. Unless noted, the call rests on the fitted dose curve; in most records, active means well fitted curve in the direction sought with a large enough effect; inconclusive means small, poorly fitted or top-dose-only effect, or another doubt; inactive means no such curve, though single readings can be large; an effect the other way counts as inactive or inconclusive.

SMILES	TDP1 block	TGFb SMAD3 inh	IL1B secr inh	DT40 TDP1 no CPT	DT40 TDP1 CPT	HepG2 viability
CC1CCN(c2ccccc2NC(=O)c2cc3ccccc3o2)CC1	-6%	?	0	?	?	0%
CCOC(=O)C1(c2ccccc2)CCN(CCC(=O)Nc2ccccc2OC)CC1	/	?	8	12µM*	21µM*	-32%
CC1=CC(=O)NP(=O)(Oc2ccc3ccccc3c2)N1 (stereo unspecified)	6%	?	24	10µM*	9.2µM*	-13%
COc1ccc(NC(=S)NC(NC(=O)CF)C(Cl)(Cl)Cl)cc1[N+](=O)[O-] (stereo unspecified)	8%	-2%	-15	4%	4%	18%
O=C1CN=C(c2ccccc2)c2cc(Br)ccc2N1Cc1cc(=O)n2ccccc2n1	2%	?	-15	?	?	-6%
CCCCCn1c(=O)c(C(=O)Nc2cccc(C)n2)c(O)c2ccccc21	/	0%	33	?	29%	-4%
CCNC(=S)NCCC1=c2ccccc2=N/C1=C\c1c(O)n(C)c(=O)n(C)c1=O	-4%	6%	0	21µM*	?	16%
CN1CCN(C(=O)COc2ccc(-c3nc4ccccc4s3)cc2)CC1	6%	-1%	-60*	18µM*	-30%	/
O=C(CCc1nc(C2=CCN(Cc3cccc(Cl)c3)CC2)no1)Nc1ccccc1F	5%	?	/	12µM*	15µM*	-28%
c1ccc2c(c1)CN(Cc1ccc3c(c1)OCO3)Cc1cnnn1-2	/	-8%	13	10µM*	?	-47%
Cc1oc(-c2ccc(Cl)cc2)nc1CS(=O)CC(=O)N1CCC2(CC1)OCCO2 (stereo unspecified)	5%	-12%	-5	-8%	-5%	-21%
CCCCCCn1c(=O)c(C(=O)Nc2ncccc2O)c(O)c2ccccc21	/	5%	10	5.2µM*	5.2µM*	-1%
CC(C)[N+](=O)[O-]	7%	/	/	/	/	/
O=C1NC2C(=CC(O)C(O)C2O)c2cc3c(cc21)OCO3 (stereo unspecified)	/	?	-101*	0.29µM*	0.41µM*	-4%
COC1=CC(=O)O[C@@H](/C=C/c2ccc3c(c2)OCO3)C1	-8%	/	/	/	/	/
COC(=O)C1=C(c2ccc(OCc3ccccc3)cc2)C[C@@H]2CC[C@H]1N2C(=O)NCc1ccc(F)cc1	/	?	?	23µM*	15µM*	-26%
CN1C[C@H](C(=O)N[C@]2(C)O[C@@]3(O)C4CCCN4C(=O)[C@H](Cc4ccccc4)N3C2=O)C[C@@H]2c3cccc4[nH]cc(c34)C[C@H]21 (stereo partly specified)	-3%[56.1 µM]	/	/	?	?	/
CCCN1CCC[C@@H]2Cc3n[nH]cc3C[C@H]21	8%[56.1 µM]	/	/	/	/	/
COc1ccc(-c2nc(CN3C(=O)CN=C(c4ccccc4)c4ccccc43)c(C)o2)cc1	9%	?	/	18µM*	?	-89%
COc1ccccc1CN1CC[C@@]2(CCCN(C(=O)Oc3ccccc3)C2)C1	/	/	/	?	-20%	/
COC(=O)[C@@H]1N=C(c2ccc(OC)cc2)O[C@]12C(=O)N(C)c1cccc(Cl)c12	/	/	0	-19%	9%	/
COc1ccc(C(c2nnnn2-c2c(C)cccc2C)N2CCC(n3c(=O)[nH]c4ccccc43)CC2)cc1 (stereo unspecified)	/	?	-92*	9.2µM*	8.2µM*	-46%
